Compound activity deposited in PubChem BioAssay by Broad Institute.
Sampled rows, rich in hits. Any-hit rate of the full collection: about 2.8%.
Env fusion inh – blocks HIV Env-driven cell-cell fusion | hit rate 1.1% among 360,000 | HeLa-JRFL Env/CEM21 cell fusion, luciferase | inhibition, % at 12.3 µM | AID 651610;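 active = mean replicate inhibition score of at least 50 and every replicate individually at or above 50; inconclusive = only one of the two criteria met; inactive = mean below 50 and not all replicates reaching 50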;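 note: 0% = plate neutral controls and 100% = maraviroc near 300 nM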
PAX8 inh HTS – PAX8 transcriptional activity inhibition; RMG-I TPO-luciferase reporter, SteadyGlo, 24 h; inhibition, % at 12.6 µM; hit rate 1.2% among 360,000; AID 652154;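 active = mean replicate inhibition at least 60% with every replicate also reaching 60%; inconclusive = only one of the two criteria is met; inactive = mean below 60% and not all replicates reaching 60%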;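 note: luciferase light reporting Pax8 driven TPO promoter activity; plate controls were median of neutral control wells for no effect and mitoxantrone controls for full effect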
NSD2 HMT inh – blocks human histone methyltransferase NSD2; hit rate 0.54% among 310,000; NSD2 peptide methylation, AlphaScreen, 120 min; O96028; inhibition, % at 12.5 µM; in the data active = inhibition above about 50%
Target sequence (O96028 whole entry, looked up): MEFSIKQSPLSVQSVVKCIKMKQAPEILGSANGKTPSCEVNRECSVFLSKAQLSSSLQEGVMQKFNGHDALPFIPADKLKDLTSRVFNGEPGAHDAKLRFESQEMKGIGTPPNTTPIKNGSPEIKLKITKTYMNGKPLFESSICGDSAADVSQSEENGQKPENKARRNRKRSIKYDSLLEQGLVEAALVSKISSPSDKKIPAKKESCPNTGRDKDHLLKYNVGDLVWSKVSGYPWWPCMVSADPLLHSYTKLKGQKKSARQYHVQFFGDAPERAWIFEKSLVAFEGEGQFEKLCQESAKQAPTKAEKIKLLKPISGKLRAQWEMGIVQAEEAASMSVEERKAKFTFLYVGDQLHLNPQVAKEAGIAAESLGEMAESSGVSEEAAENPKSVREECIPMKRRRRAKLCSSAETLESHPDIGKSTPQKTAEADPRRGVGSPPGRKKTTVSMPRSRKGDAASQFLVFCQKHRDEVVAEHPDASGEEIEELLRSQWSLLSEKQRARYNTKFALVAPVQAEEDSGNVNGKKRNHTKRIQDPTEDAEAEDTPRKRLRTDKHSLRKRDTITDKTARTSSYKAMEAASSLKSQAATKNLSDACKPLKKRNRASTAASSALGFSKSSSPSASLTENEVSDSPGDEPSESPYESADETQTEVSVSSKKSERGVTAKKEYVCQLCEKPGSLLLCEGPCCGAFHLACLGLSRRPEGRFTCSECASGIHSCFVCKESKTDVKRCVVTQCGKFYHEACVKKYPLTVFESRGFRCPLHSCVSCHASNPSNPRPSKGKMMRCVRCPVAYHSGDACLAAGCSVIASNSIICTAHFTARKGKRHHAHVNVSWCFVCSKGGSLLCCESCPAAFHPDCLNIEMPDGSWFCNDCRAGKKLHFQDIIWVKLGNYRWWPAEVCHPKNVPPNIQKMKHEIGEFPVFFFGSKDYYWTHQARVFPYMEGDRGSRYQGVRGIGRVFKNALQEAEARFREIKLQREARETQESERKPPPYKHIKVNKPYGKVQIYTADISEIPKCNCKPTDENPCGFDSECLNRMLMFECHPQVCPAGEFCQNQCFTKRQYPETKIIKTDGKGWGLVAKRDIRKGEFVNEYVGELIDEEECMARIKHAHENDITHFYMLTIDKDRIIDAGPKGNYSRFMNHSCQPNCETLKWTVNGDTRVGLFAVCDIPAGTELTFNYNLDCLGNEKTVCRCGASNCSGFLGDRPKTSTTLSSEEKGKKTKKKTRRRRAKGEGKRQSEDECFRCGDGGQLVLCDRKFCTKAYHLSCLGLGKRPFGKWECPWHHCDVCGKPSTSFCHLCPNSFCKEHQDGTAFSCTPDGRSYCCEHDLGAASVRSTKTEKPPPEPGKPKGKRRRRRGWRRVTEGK
LMP1 NFkB inh – inhibitors of Epstein-Barr LMP1-induced NF-kappaB reporter. LMP1-induced NF-kappaB luciferase reporter cells, luminescence. inhibition, % at 12.5 µM. hit rate 0.69% among 350,000. AID 504558; in the data active = inhibition above about 41%; inconclusive = no clear call, values can overlap the other calls;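 note: 0% = neutral control wells and 100% = reference inhibitor control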
N-glyco inh – N-linked glycosylation inhibition; D54 ERlucT glycosylation luciferase reporter, 24 h; percent of 100 nM tunicamycin response; reporter increase, % at 12.5 µM; hit rate 0.23% among 360,000; AID 588692;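 active = mean luciferase reporter signal, scaled so untreated is 0 and the glycosylation-blocking control 100, at or above a set limit in every replicate; inconclusive = mean reaches the limit but not every replicate does; inactive = mean below the limit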;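 note: luciferase carries N-glycosylation sites so blocking glycosylation raises the light; 0% = median of neutral control wells and 100% = median of 100 nM tunicamycin wells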
Shn3 3UTR inh – inhibitors of Schnurri-3 3'UTR reporter in osteoblasts; Clone20 osteoblast Shn3 3'UTR firefly luciferase, 24 h; inhibition, % at 12.5 µM; hit rate 0.52% among 360,000;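 active = mean inhibition of at least 75% with every replicate also reaching 75%; inconclusive = mean inhibition at least 75% but some replicate below; inactive = mean inhibition below 75%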;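 note: 0% = median of neutral control wells and 100% = pilot-screen positive control compound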
An asterisk follows results filed as active; ? = inconclusive; · = no result shown; ! = a repeat was not active; [ ] = dose if it differs, or a comment.

SMILES | Env fusion inh | PAX8 inh HTS | NSD2 HMT inh | LMP1 NFkB inh | N-glyco inh | Shn3 3UTR inh
CC[C@@]12C(=O)N(c3cccc(C)c3)C(=O)N1[C@H](c1ccc(OC)cc1)[C@@H]1C(=O)N(C(C)(C)C)C(=O)[C@@H]12 | · | · | · | -5 | 1 | -8
CC1CCC(C(C)C)C(OC(=O)Cn2c(-c3ccc(Br)cc3)[n+](C)c3ccccc32)C1 (stereo not drawn) | 58*! | 100* | 10 | -1 | 12 | 21
Cc1cc(C2(c3ccc(O)c(C)c3)OC(=O)c3ccccc32)ccc1O | · | 32 | 41 | -3 | 0 | -14
C[C@@H]1CN([C@@H](C)CO)C(=O)c2cc(-c3ccc(F)cc3)cnc2O[C@@H]1CN(C)Cc1ccccn1 | -7[16.7 µM] | -1 | · | · | · | ·
Cc1ccc(CCNC(=O)CCc2nc3ccccc3[nH]2)cc1 | 19 | 3 | -3 | 57* | -1 | 5
C[C@H](CO)N1C[C@H](C)[C@H](CN(C)Cc2ccc(Oc3ccccc3)cc2)Oc2ccc(NS(=O)(=O)c3ccccc3)cc2C1=O | -23[16.7 µM] | -19 | · | · | · | ·
CCOc1cc(C(=O)NCc2ccccc2)ccc1OCC(=O)N1CCOCC1 | -7 | 0 | -1 | 0 | 1 | -5
COc1ccc(CN(C)C[C@H]2OCCCC[C@@H](C)Oc3ccc(NS(=O)(=O)c4ccccc4)cc3C(=O)N([C@@H](C)CO)C[C@H]2C)cc1 | -14[16.7 µM] | -7 | · | · | · | ·
O=C(NNC(=O)c1cccc2ccccc12)c1cccc(F)c1 | · | 87* | 3 | 2 | 0 | -1
Cc1ccc(NC(=O)c2ccc(OCC3CCCO3)cc2)cc1Cl (stereo not drawn) | 70* | -152 | 1 | -33 | 1 | -24
COc1ccc(NC(=O)Nc2ccc3c(c2)C(=O)N([C@H](C)CO)C[C@@H](C)[C@H](CN(C)S(=O)(=O)c2cccs2)OCCCC[C@H](C)O3)cc1 | -1[16.7 µM] | · | · | · | · | ·
Cc1ccc(C(=O)CC(=O)c2ccccc2C)c(O)c1 | -2 | -48 | -1 | 12 | -3 | 21
COc1ccc(CNC(=O)N(C)C[C@H]2OCc3ccccc3-c3ccccc3C(=O)N([C@H](C)CO)C[C@H]2C)cc1 | -10[16.7 µM] | 9 | · | · | · | ·
COc1cc2c(C#N)c(N3CCc4ccccc4C3)nc(N)c2c(N)n1 | 46 | -7 | 2 | -8 | 26* | 11
O=C(NCc1cccnc1)Nc1cccc(Cl)c1Cl | -10 | · | -3 | -4 | -3 | 6
O=C(C[C@@H]1CC[C@H](NC(=O)c2ccncc2)[C@H](CO)O1)NCC1CCCCC1 | 2[16.7 µM] | -10 | · | · | · | ·
CCOC(=O)N1CCN(C(=O)CCS(=O)(=O)c2ccc3c(c2)CC(C)N3C(=O)CC)CC1 (stereo not drawn) | 1 | -1 | -5 | 2 | 1 | 16
CCCNC(=O)C[C@H]1C[C@H]2c3cc(NC(=O)CN(C)C)ccc3O[C@H]2[C@@H](CO)O1 | 80*[16.7 µM] | -1 | · | · | · | ·
C[C@@H]1CN([C@@H](C)CO)C(=O)c2cc(NS(=O)(=O)c3ccccc3)ccc2O[C@H]1CN(C)Cc1ccc(Oc2ccccc2)cc1 | 94*[16.7 µM] | -27 | · | · | · | ·
COC1(OC)C=CC(=O)C=C1NC(=O)c1ccccc1OC(C)=O | -65 | 69* | · | -6 | -16 | 26
COc1cc(C2CC(=O)Oc3cc4c(cc32)OCO4)cc(OC)c1OC (stereo not drawn) | 20 | -21 | · | -11 | 0 | -16
C[C@H](CO)N1C[C@H](C)[C@H](CN(C)C(=O)c2ccncc2)OCCCC[C@H](C)Oc2ccc(NS(=O)(=O)c3ccccc3)cc2C1=O | -13[16.7 µM] | -5 | · | · | · | ·
O=C(/C=C/c1cccnc1)/C=C/c1cccnc1 | 2 | 92* | 21 | -46 | -19 | 94*
C#CC[N+](C)(C)CCCCCCCCCC | 1 | 20 | -1 | 14 | 40* | 43
Cc1ccnc2c1ccc1c(C)ccnc12 | · | · | 11 | 84* | -8 | 90*
SMILES | Env fusion inh | PAX8 inh HTS | NSD2 HMT inh | LMP1 NFkB inh | N-glyco inh | Shn3 3UTR inh
COc1cc2ncnc(N[C@H](C)c3ccccc3)c2cc1OC | · | · | -4 | 3 | 2 | 90*
C[C@@H]1CCCCO[C@@H](CN(C)C(=O)c2ccccc2)[C@@H](C)CN([C@H](C)CO)C(=O)c2cc(NC(=O)Nc3ccc(C(F)(F)F)cc3)ccc2O1 | 6[16.7 µM] | 15 | · | · | · | ·
COc1ccc(NS(=O)(=O)c2ccc3c(c2)OCCO3)cc1OC | 93* | 16 | 11 | 32 | 0 | 75
CCOC(=O)c1cc([N+](=O)[O-])cc([N+](=O)[O-])c1Sc1ncnc2nc[nH]c12 | -13 | 25 | 10 | -5 | 99* | 96*
COc1cc(SC)ccc1C(=O)NCCNC(=O)c1nonc1N | 12 | 8 | 0 | -1 | -2 | 9
N#CC(C#N)=C1C=CC=CN1/C(=C\c1ccco1)C(=O)c1ccc(-c2ccccc2)cc1 | -188 | 92* | 1 | -32 | 18 | 16
C[C@@H]1CN([C@H](C)CO)S(=O)(=O)c2ccc(-c3ccncc3)cc2O[C@@H]1CN(C)C(=O)C1CCC1 | -5[16.7 µM] | · | · | · | · | ·
CCN1C(=O)[C@H]2[C@@H](c3ccc(C)cc3)N3C(=O)N(c4cccc(Cl)c4)C(=O)[C@@]3(Cc3ccccc3)[C@H]2C1=O | 0 | 9 | · | 3 | 7 | 7
C[C@H]1CN([C@@H](C)CO)C(=O)c2ccccc2-c2ccccc2CO[C@@H]1CN(C)C(=O)Cc1ccccc1 | 44[16.7 µM] | -8 | · | · | · | ·
Cc1noc(C)c1S(=O)(=O)Nc1ccc2c(c1)C(=O)N([C@H](C)CO)C[C@H](C)[C@@H](CN(C)C(=O)Nc1ccc(F)cc1)OCCCC[C@H](C)O2 | -112[16.7 µM] | 5 | · | · | · | ·
C[C@@H]1CCCCO[C@@H](CN(C)Cc2ccc(C(F)(F)F)cc2)[C@H](C)CN([C@@H](C)CO)C(=O)c2cc(NC(=O)Nc3ccc(C(F)(F)F)cc3)ccc2O1 | 59*[16.7 µM] | 37 | · | · | · | ·
CC[C@]1(C(=O)OC)[C@H]2C(=O)N(Cc3ccccc3)C(=O)[C@H]2[C@H]2CN=C(SCC3CC3)N21 | 81* | -5 | · | 0 | 1 | -1
Cc1noc(C)c1NC(=O)Nc1ccc2c(c1)C(=O)N([C@H](C)CO)C[C@@H](C)[C@@H](CN(C)Cc1ccncc1)OCCCC[C@@H](C)O2 | -22[16.7 µM] | 31 | · | · | · | ·
C[C@@H]1CN([C@H](C)CO)S(=O)(=O)c2ccc(-c3cccc(F)c3)cc2O[C@@H]1CN(C)S(=O)(=O)c1ccccc1 | 107*[16.7 µM] | · | · | · | · | ·
C[C@@H]1CN([C@@H](C)CO)C(=O)Cc2cc(NC(=O)Cn3cnnn3)ccc2O[C@H]1CN(C)Cc1ccc(C(=O)Nc2ccccc2N)cc1 | · | 5 | · | · | · | ·
C[C@@H]1CCCCO[C@H](CN(C)C)[C@@H](C)CN([C@H](C)CO)C(=O)c2cc(NC(=O)CCCN(C)C)ccc2O1 | -2[16.7 µM] | -19 | · | · | · | ·
COc1ccccc1NC(=O)CCc1c(C)nc2c(-c3ccc(F)cc3)c(C)nn2c1C | ? | 8 | -1 | -5 | -2 | -1
